# Laboratory results reported in PubChem BioAssay (NCATS).
# Inconclusive results are not listed. Entries that show only a call come without a potency. Calls of active or inactive are those of the source. Calls come from the whole dose curve; as a rule, active = well fitted inhibition curve with a large enough effect; inconclusive = small, poorly fitted or top-dose-only effect; inactive = flat fitted curve, though single readings scatter.
# What was measured:
# [1] = target: Calcium and integrin-binding protein 1 (Homo sapiens) (UniProt Q99828); experiment: Primary qHTS for Identification of Calcium Integrin Binding Protein 1 (CIB1) Competitor (AID 1508620);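 note: GST tagged CIB1 binding a fluorescein labelled alphaIIb integrin peptide tracer; top concentration of the series differs between compounds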
# In short: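 Fluorescence polarization competition: GST-tagged CIB1 (1 uM final) preincubated with compound 15 min at room temperature, then FITC-labelled alphaIIb peptide (100 nM final) added. After 15 min at room temperature, polarization read at Ex 480/Em 540.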
# [2] = Primary qHTS for inhibitors of nuclear receptor binding SET domain protein 2 (NSD2) in an isogenic RCH-ACV NSD2 p.E1099K mutant (9B) (AID 1645876); note: nearly all actives have a fitted effect of over 70% in size; note: potency is the fitted concentration of half-maximal effect
# Chain of Calcium and integrin-binding protein 1 (Homo sapiens) (Q99828 whole entry, looked up): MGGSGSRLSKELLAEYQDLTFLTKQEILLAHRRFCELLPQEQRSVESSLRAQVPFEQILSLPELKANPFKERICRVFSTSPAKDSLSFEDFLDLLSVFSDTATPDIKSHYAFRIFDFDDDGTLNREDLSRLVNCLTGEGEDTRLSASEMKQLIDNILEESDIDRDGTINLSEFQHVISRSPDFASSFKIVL
SMILES,Potency [1],Potency [2]
COc1cc(O)cc(C)c1C(=O)O[C@@H]1[C@H](O)[C@@H](CO)O[C@H]1n1ccc(=O)[nH]c1=O,inactive,inactive
CC(O)/C=C/C1(O)C(C)C(O[C@@H]2O[C@H](CO)[C@@H](O)[C@H](O)[C@H]2O)C(O)CC1(C)C (stereo not given in full),inactive,inactive
CC(C)=CCC/C(C)=C/CCC1(C)Oc2c(c(O)cc3c2CN(C(CCC(=O)O)C(=O)O)C3=O)CC1O (stereo not given),inactive,inactive
CC1=C(C)C(=O)OC(C(C)C2CCC3C4CC=C5CC(OC6OC(COC7OC(CO)C(O)C(O)C7O)C(O)C(O)C6O)CC(O)C5(C)C4CCC23C)C1 (stereo not given),inactive,inactive
CC(=O)OC/C=C(\C)C(CC1C(C)=C(OC(C)=O)C(=O)C2C(C)(C)C(O)CCC12C)OC(C)=O (stereo not given),inactive,inactive
COC(=O)C1=CO[C@@H](O[C@@H]2O[C@H](CO)[C@@H](O)[C@H](O)[C@H]2O)[C@@H]2[C@@](C)(O)[C@@H](OC(=O)/C=C/c3ccc(O)cc3)C[C@]12O,inactive,inactive
CC1(C)CCC[C@@]2(C)C1[C@H](OC(=O)/C=C/C=C/C(=O)O)C=C1COC(=O)[C@@]12O (stereo not given in full),inactive,inactive
C(#Cc1nc2ncccc2nc1OCCN1CCCC1)c1ccccc1,inactive,2580 nM (active)
C[C@H](NC(c1cccc(C[P+](=O)O)c1)[C@H](C)O)c1ccc(Cl)c(Cl)c1 (stereo not given in full),inactive,inactive
CC1(C)CCC2(C(=O)OC3OC(CO)C(O)C(O)C3O)CCC3(C)C(=CCC4C5(C)CCC(O)C(C)(C(=O)O)C5CCC43C)C2C1O (stereo not given),inactive,inactive
